Results reported in PubChem BioAssay AID588689 (Southern Research Specialized Biocontainment Screening …, 2011).
Hit rate of the full screen: of about 340,000 compounds, about 1,000 (0.29%) were called active. No stated cut-off is given here; in the data, inconclusive means inhibition above about 29% without an active follow-up result; inactive means below that. Only a sample is shown. Entries with a potency or affinity are not part of this list.

Target: Genome polyprotein (Dengue virus type 2 (strain 16681-PDK53)) (UniProt P29991)
Test: flavivirus cap methylation enzyme inhibition – biochemical, confirmation dose response, primary screen (AID 588689)
Conditions: Dengue-2 NS5 methyltransferase capping enzyme assay, at 25 µM, stronger effect = higher value

Sequence of Genome polyprotein (Dengue virus type 2 (strain 16681-PDK53)) (P29991 whole entry, looked up): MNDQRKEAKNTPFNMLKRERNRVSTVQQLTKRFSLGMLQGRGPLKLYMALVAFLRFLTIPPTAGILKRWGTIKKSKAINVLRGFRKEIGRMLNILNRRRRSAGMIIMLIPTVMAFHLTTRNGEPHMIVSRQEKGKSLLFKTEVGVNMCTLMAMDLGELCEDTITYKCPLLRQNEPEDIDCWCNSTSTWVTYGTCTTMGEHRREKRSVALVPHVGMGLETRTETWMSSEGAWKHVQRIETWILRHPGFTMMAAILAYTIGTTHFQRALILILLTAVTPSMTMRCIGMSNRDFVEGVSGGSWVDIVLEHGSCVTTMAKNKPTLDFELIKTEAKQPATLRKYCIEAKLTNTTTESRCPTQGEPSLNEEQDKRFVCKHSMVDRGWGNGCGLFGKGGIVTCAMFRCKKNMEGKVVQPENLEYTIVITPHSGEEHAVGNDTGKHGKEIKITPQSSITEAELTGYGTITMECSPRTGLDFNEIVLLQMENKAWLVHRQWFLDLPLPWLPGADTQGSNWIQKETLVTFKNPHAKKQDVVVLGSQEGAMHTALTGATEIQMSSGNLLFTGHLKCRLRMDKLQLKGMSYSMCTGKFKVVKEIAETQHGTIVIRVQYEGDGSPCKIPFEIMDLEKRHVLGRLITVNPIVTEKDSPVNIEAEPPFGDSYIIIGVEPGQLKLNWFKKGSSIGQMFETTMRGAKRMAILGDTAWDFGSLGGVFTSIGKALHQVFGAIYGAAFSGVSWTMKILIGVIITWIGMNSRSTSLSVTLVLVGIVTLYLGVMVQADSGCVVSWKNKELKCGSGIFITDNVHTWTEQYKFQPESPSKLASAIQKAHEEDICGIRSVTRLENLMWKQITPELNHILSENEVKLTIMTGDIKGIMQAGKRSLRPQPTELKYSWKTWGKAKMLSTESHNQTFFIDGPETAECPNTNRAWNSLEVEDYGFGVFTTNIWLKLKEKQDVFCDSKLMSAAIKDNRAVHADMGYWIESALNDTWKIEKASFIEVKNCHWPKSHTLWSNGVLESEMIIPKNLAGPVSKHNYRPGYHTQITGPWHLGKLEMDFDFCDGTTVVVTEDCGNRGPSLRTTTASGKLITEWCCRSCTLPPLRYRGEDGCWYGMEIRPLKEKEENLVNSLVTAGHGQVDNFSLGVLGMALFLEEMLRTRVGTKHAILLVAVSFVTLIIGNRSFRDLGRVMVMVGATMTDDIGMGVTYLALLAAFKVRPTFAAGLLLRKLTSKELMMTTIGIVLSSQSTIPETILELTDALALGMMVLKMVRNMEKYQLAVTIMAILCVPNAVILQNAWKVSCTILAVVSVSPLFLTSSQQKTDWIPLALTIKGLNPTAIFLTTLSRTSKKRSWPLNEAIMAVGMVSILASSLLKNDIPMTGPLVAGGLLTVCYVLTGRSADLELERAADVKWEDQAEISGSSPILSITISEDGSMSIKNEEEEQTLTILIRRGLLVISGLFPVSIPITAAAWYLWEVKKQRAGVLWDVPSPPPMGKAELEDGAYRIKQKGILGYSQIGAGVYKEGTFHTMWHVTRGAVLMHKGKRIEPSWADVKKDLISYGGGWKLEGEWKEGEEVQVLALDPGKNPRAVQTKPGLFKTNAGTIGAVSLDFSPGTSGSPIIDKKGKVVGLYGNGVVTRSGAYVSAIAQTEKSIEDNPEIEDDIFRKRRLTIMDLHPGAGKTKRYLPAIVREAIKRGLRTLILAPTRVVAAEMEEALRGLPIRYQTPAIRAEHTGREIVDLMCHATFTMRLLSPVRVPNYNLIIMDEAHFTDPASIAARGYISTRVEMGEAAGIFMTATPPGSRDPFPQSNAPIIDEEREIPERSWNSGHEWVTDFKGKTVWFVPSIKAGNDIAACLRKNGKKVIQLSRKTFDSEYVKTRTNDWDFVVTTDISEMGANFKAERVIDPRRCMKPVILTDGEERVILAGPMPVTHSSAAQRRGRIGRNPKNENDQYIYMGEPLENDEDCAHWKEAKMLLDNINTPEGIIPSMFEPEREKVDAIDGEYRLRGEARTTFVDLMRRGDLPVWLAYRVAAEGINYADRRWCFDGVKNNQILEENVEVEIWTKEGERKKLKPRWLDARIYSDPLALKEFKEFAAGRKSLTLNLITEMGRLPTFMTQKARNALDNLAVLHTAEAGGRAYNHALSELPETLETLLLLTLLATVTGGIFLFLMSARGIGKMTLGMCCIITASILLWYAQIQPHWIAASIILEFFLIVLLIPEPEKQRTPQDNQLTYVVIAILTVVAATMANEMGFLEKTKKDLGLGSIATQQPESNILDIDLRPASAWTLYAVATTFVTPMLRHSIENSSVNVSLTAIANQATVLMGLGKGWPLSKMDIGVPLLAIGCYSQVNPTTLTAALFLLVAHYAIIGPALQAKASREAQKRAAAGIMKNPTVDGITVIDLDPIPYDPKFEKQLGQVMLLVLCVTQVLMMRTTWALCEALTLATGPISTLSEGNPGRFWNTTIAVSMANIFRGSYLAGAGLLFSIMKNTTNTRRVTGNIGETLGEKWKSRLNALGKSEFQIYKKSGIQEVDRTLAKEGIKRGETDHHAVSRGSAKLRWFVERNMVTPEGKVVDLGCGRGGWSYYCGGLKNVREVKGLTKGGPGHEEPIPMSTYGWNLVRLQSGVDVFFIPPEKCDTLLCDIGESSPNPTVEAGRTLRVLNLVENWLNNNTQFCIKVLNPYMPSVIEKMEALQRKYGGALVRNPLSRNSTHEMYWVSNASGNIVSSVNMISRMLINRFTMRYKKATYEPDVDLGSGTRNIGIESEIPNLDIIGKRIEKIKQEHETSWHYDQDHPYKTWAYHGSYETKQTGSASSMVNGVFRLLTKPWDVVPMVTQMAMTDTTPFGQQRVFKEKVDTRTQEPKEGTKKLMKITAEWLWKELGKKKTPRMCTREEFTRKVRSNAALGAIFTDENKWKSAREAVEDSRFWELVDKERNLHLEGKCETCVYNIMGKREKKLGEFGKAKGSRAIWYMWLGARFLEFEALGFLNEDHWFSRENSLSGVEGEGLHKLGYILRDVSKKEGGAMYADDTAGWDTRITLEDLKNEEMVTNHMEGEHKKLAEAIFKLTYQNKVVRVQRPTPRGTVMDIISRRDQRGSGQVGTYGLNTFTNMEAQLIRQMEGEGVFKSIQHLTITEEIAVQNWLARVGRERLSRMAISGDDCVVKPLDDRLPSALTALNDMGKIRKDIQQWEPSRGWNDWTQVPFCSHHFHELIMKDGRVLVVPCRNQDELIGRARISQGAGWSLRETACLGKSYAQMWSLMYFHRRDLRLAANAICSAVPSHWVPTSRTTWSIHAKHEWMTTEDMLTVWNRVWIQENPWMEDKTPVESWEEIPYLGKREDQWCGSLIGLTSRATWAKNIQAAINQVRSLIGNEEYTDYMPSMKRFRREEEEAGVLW

O=C1[C@H]2[C@@H](c3ccccc3)N[C@]3(CCCN(Cc4ccc(Cl)cc4)C3=O)[C@H]2C(=O)N1Cc1ccccc1
inhibition: -4.41% (inactive)

CC(=O)C1N=NCC1c1ccccc1 (stereo unspecified)
inhibition: 0.78% (inactive)

O=C(CSc1ccc(-c2ccc(F)cc2)nn1)NC1CCCCC1
inhibition: -4.13% (inactive)

COCc1cc(=O)n2[nH]c(C)cc2n1
inhibition: -5.47% (inactive)

CC1CCN(S(=O)(=O)c2ccc3[nH]c(=O)[nH]c3c2)CC1
inhibition: -10.8% (inactive)

COc1ccc(C(=O)/C=C/c2ccc(OCc3ccccc3)cc2)cc1CSCC(=O)O
inhibition: 11.7% (inactive)

COc1ccc(C(=O)/C=C/c2ccsc2)cc1CSCC(=O)O
inhibition: 6.74% (inactive)

COc1ccc(CCC(=O)OCC(=O)c2ccc[nH]2)cc1OC
inhibition: 1.46% (inactive)

CSc1nccn1CC(=O)Nc1ccc(F)cc1
inhibition: -6.45% (inactive)

CCc1ccccc1NC(=O)NC1CC2CCC(C1)N2Cc1ccco1 (stereo unspecified)
inhibition: -3.12% (inactive)

CCCC(N)CCCCCC(=O)O (stereo unspecified)
inhibition: -9.35% (inactive)

CCCCCCC(=O)O
inhibition: -2.09% (inactive)

CCNc1nc(NCC)n2c(SCC(=O)NC34CC5CC(CC(C5)C3)C4)nnc2n1
inhibition: -8.01% (inactive)

CCCCCn1c(N)c(-c2nc3ccccc3s2)c2c([N+](=O)[O-])nn(CC)c(=O)c21
inhibition: -4.79% (inactive)

CCCCn1c(N)c(-c2nc3ccccc3o2)c2c([N+](=O)[O-])nn(CC)c(=O)c21
inhibition: -0.74% (inactive)

CCCn1nc([N+](=O)[O-])c(C(C#N)c2nc3ccccc3s2)c(Cl)c1=O (stereo unspecified)
inhibition: 27.6% (inactive)

CCCCn1c(N)c(-c2nc3ccccc3s2)c2c([N+](=O)[O-])nn(CC)c(=O)c21
inhibition: -3.23% (inactive)

Cn1c(C(C#N)C(=O)c2sc3ccccc3c2Cl)nc2ccccc21 (stereo unspecified)
inhibition: -3.45% (inactive)

O=[N+]([O-])c1ccc(CC(Cl)c2ccccn2)cc1 (stereo unspecified)
inhibition: 0.78% (inactive)

N#CC(c1ccccn1)c1ncc(C(F)(F)F)cc1Cl (stereo unspecified)
inhibition: -2.95% (inactive)

Cc1nc([N+](=O)[O-])c(Sc2nc3ccccc3n2C)n1Cc1ccccc1
inhibition: 11.5% (inactive)

COc1ccc(/C=C(\C#N)C(=O)OCC(=O)N2CC(C)OC(C)C2)cc1 (stereo unspecified)
inhibition: -2.3% (inactive)

O=C(CCCOc1ccc(Cl)cc1Cl)N/N=C/c1ccccc1
inhibition: -4.44% (inactive)

CCCCCCCC(=O)N1c2ccccc2NC(=O)C1CC(=O)Nc1ccc(C(=O)O)cc1 (stereo unspecified)
inhibition: 8.1% (inactive)

Cc1ccccc1NS(=O)(=O)c1ccc(C(=O)N2CCCC(C(F)(F)F)C2)cc1 (stereo unspecified)
inhibition: 0.73% (inactive)

COc1cc(OC)cc(C(=O)NC2CCSC2=O)c1 (stereo unspecified)
inhibition: 2.06% (inactive)
inhibition (measured here: pilot screen replicate inhibition): -3.04%

CCc1c(C)c2nncn2[nH]c1=O
inhibition: -3.9% (inactive)

CCOc1ccc(NC(=O)CN(C)C(=O)C2CC(=O)N(c3ccc4c(c3)OCCO4)C2)cc1OCC (stereo unspecified)
inhibition: 5.04% (inactive)

CC(C)Cn1c(SCC(=O)N2CC(=O)Nc3ccccc32)nc2ccccc21
inhibition: -0.64% (inactive)

CC(=O)OCC1CCCC2=C(C)C(=O)CCC21COC(C)=O (stereo unspecified)
inhibition: 3.29% (inactive)

Cc1ccccc1NC(=O)NC1(C(=O)N2CCOCC2)CCCCC1
inhibition: -3.7% (inactive)

COc1ccc(CCn2c(=O)c3cccnc3n(Cc3ccc([N+](=O)[O-])cc3)c2=O)cc1OC
inhibition: -7.08% (inactive)

CCS(=O)(=O)c1ccc(O)c(NC(=O)CCCC(=O)O)c1
inhibition: 12.2% (inactive)

CCCCCC(=O)Nc1cc(S(=O)(=O)N2CCCCC2)ccc1N1CCCCC1
inhibition: -6.48% (inactive)

Cc1ccc(N2CC(C(=O)OCc3nc(N)nc(Nc4ccccc4C)n3)CC2=O)cc1 (stereo unspecified)
inhibition: 2.96% (inactive)

CCCCC/C=C/C1=CC(=O)C[C@H](c2ccc(OC)cc2)C1
inhibition: -0.8% (inactive)

CC(C)C(NC(=O)C1CCC(C(C)(C)C)CC1)C(=O)NCCc1ccc(S(N)(=O)=O)cc1 (stereo unspecified)
inhibition: 9.25% (inactive)

O=C(/C=C/c1cccc([N+](=O)[O-])c1)NCCN1C(=O)S/C(=C\c2ccc(F)cc2)C1=O
inhibition: 5.26% (inactive)

O=C(O)c1cccc(CN2C(=O)S/C(=C/c3ccccc3[N+](=O)[O-])C2=O)c1
inhibition: 28.5% (inactive)

CCCCNC(C(=O)Nc1ccc([N+](=O)[O-])cc1Br)c1ccccc1 (stereo unspecified)
inhibition: 1.47% (inactive)

COc1ccc(C(=O)N2CCC(C(=O)Nc3ccc4c(c3)OCO4)CC2)cc1
inhibition: -4.42% (inactive)

O=C(NCc1ccc(F)cc1)C(=O)NCC1OCCN1S(=O)(=O)c1cc(F)ccc1F (stereo unspecified)
inhibition: 6.59% (inactive)

Cc1ccc([N+](=O)[O-])cc1NC(=O)C(C)NS(=O)(=O)c1ccc(F)cc1 (stereo unspecified)
inhibition: 2.19% (inactive)

COc1ccc(NC(=O)CCCc2nc3ccccc3c(=O)[nH]2)cc1Cl
inhibition: 6.22% (inactive)

COC(=O)CCC(=O)OC1(C)C(=O)C2=CN(Cc3ccc(OC)cc3)C(c3ccc(OC)cc3)=CC2=C(Br)C1=O (stereo unspecified)
inhibition: 17.2% (inactive)

COC(=O)CCC(=O)OC1(C)C(=O)C=C2C=C(C3CC3)N(C3CCCCC3)C=C2C1=O (stereo unspecified)
inhibition: 12.7% (inactive)

COC(=O)CCC(=O)OC1(C)C(=O)C2=CN(CCc3c[nH]c4ccccc34)C(c3ccc(OC)cc3)=CC2=C(Br)C1=O (stereo unspecified)
inhibition: -2.45% (inactive)

COC(=O)CCC(=O)OC1(C)C(=O)C=C2C=C(C3CC3)N(Cc3ccc(OC)cc3)C=C2C1=O (stereo unspecified)
inhibition: 17.3% (inactive)

COC(=O)CCC(=O)OC1(C)C(=O)C=C2C=C(C3CC3)N(CC3CC3)C=C2C1=O (stereo unspecified)
inhibition: 9.84% (inactive)

CCN(CC)CCCN1C=C2C(=O)C(C)(OC(=O)CCC(=O)OC)C(=O)C(Br)=C2C=C1c1ccc(OC)cc1 (stereo unspecified)
inhibition: 8.8% (inactive)

COC(=O)CCC(=O)OC1(C)C(=O)C=C2C=C(C3CC3)N(CCCOC(C)C)C=C2C1=O (stereo unspecified)
inhibition: 7.22% (inactive)

COC(=O)CCC(=O)OC1(C)C(=O)C=C2C=C(C3CC3)N(C3CCCC3)C=C2C1=O (stereo unspecified)
inhibition: 12.8% (inactive)

N#Cc1ccc(CN2CCN(C(=O)CCNS(=O)(=O)c3ccc(F)c(F)c3)CC2)cc1
inhibition: -7.08% (inactive)

O=C(CSc1ccc2c(c1)OCCO2)NCC1CCCO1 (stereo unspecified)
inhibition: -10.5% (inactive)

O=c1c(-c2ccccc2)c(O)c2c(n1-c1ccccc1)CCCC2
inhibition: -3.21% (inactive)
